Laboratory results taken from the supplement of paper PMC11732987, “Enantioselective OTUD7B fragment discovery through chemoproteomics screening and high-throughput optimisation” (Communications Chemistry, 2025).

Columns and labels:
Test in all cases: log2 ratio of Biotin-Ahx-Ub-VS probe labelling (fragment/DMSO); higher = less target engagement (more negative = stronger competition), active = hit call of the paper (q ≤ 0.05, log2 ratio ≤ -1)
Conditions in all cases: compound concentration: 200 uM; treatment time: 3 h
[1] = target: USP34 (UniProt Q70CQ2)
Summary of the method: (§1)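 Triplicate samples of HEK293T lysate, 495 µg each, received fragment at 200 µM or vehicle for 3 h, followed by Biotin-Ahx-Ub-VS (0.5 µM final) for 1 h. After NeutrAvidin enrichment of labelled DUBs and LysC/trypsin digestion, peptides were run by diaPASEF LC-MS/MS. The values are average log2 fragment/vehicle ratios from global-median-normalised Spectronaut label-free quantities, tested by unpaired t-test on proteins having ≥2 unique peptides.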

[2] = target: T1, USP36 (UniProt Q9P275)
T1 sequence (whole entry): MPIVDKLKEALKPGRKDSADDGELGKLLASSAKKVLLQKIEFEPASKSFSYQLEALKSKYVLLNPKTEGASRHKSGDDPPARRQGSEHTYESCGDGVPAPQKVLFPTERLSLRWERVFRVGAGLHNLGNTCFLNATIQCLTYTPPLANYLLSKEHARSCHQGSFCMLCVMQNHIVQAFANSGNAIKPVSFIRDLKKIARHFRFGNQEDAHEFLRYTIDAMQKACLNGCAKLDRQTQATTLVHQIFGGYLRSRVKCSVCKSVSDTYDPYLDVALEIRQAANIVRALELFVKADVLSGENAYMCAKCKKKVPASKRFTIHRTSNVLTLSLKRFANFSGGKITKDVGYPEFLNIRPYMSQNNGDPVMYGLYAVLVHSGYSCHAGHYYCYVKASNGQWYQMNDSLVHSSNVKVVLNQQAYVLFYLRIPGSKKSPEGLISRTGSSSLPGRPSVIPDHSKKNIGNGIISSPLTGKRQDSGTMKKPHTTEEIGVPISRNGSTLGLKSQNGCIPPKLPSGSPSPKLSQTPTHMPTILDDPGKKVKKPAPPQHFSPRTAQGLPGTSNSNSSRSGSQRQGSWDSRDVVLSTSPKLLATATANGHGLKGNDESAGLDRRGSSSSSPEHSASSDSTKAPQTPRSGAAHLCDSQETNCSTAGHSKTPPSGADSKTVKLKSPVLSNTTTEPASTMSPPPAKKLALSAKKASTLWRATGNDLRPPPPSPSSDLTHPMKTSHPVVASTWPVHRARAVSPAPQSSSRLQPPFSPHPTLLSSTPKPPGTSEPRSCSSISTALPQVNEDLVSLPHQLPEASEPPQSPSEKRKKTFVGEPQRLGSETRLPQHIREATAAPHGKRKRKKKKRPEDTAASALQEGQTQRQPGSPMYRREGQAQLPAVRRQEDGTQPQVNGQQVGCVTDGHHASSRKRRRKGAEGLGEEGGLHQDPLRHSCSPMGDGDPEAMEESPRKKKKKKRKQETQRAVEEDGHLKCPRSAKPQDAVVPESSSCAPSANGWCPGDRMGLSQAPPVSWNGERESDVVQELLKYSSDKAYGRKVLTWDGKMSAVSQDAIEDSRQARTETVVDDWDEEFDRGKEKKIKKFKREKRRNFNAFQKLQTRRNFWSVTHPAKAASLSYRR
Summary of the method: as §1

[3] = target: T2, USP38 (UniProt Q8NB14)
T2 sequence (whole entry): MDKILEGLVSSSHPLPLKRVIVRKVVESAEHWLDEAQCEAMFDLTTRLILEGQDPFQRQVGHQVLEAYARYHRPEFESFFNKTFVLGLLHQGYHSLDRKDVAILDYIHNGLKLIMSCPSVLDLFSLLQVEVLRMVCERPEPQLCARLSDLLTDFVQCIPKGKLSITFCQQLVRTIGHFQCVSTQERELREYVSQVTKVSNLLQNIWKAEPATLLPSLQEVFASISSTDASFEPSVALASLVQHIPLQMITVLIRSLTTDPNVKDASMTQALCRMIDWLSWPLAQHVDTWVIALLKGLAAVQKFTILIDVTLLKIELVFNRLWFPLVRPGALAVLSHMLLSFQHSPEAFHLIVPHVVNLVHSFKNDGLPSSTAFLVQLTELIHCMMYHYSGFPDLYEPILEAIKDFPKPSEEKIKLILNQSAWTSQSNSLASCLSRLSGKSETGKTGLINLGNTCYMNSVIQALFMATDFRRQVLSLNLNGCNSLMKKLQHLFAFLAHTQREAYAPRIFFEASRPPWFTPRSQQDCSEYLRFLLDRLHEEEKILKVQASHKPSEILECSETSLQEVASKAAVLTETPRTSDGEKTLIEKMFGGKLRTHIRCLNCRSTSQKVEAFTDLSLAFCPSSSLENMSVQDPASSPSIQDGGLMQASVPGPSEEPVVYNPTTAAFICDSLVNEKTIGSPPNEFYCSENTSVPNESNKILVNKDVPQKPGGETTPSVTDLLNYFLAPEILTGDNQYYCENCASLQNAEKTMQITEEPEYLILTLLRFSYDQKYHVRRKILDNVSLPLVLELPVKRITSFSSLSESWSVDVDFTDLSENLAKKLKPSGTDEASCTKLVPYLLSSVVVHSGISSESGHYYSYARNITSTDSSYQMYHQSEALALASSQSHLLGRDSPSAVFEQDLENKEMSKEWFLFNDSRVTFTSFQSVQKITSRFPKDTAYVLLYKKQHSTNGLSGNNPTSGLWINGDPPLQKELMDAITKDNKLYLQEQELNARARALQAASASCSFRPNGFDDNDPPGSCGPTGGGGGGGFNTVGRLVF
Summary of the method: as §1

[4] = target: T3, USP39 (UniProt Q53GS9)
T3 sequence (whole entry): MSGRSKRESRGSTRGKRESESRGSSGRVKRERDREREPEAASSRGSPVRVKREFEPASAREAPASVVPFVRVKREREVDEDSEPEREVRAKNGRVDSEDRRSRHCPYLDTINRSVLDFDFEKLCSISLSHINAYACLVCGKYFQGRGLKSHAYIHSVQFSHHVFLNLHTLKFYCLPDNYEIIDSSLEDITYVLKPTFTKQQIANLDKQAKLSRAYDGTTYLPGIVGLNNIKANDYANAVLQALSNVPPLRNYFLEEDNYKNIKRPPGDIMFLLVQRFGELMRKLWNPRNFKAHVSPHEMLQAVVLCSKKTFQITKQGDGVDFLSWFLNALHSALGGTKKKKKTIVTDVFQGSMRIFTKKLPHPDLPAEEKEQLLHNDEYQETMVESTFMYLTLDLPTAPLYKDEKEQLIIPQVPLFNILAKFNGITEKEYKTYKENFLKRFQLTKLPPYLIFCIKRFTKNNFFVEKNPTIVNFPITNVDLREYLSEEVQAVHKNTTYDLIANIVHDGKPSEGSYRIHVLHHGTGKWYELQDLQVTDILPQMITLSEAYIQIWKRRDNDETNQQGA
Summary of the method: as §1

[5] = target: T4, USP4 (UniProt Q13107)
T4 sequence (whole entry): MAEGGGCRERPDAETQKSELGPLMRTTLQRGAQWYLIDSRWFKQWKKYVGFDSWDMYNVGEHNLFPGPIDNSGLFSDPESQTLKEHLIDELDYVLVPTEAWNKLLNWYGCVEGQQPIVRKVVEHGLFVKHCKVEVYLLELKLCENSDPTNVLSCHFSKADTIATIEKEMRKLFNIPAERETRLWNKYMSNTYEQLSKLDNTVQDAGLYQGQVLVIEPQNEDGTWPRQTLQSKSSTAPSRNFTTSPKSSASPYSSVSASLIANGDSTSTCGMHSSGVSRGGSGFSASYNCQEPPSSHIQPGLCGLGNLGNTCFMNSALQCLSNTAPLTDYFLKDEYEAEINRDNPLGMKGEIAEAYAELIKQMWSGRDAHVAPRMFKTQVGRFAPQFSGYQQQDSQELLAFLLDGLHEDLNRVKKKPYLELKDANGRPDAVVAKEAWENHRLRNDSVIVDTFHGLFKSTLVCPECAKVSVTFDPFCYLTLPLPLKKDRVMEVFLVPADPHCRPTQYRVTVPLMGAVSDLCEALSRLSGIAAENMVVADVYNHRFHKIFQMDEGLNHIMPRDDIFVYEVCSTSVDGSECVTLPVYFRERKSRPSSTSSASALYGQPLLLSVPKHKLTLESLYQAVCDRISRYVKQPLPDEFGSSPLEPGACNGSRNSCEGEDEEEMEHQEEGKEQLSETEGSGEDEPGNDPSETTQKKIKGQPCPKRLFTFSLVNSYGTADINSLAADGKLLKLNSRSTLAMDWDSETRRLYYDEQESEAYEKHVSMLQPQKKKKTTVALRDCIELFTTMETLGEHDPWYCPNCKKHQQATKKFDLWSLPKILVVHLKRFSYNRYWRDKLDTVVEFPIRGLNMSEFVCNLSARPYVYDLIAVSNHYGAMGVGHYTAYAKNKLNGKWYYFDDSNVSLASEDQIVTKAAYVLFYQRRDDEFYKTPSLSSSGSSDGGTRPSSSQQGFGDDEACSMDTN
Summary of the method: as §1

Measured: log2 ratio of Biotin-Ahx-Ub-VS probe labelling

USP34, sequence (Q70CQ2 whole entry, the tested form may be a part): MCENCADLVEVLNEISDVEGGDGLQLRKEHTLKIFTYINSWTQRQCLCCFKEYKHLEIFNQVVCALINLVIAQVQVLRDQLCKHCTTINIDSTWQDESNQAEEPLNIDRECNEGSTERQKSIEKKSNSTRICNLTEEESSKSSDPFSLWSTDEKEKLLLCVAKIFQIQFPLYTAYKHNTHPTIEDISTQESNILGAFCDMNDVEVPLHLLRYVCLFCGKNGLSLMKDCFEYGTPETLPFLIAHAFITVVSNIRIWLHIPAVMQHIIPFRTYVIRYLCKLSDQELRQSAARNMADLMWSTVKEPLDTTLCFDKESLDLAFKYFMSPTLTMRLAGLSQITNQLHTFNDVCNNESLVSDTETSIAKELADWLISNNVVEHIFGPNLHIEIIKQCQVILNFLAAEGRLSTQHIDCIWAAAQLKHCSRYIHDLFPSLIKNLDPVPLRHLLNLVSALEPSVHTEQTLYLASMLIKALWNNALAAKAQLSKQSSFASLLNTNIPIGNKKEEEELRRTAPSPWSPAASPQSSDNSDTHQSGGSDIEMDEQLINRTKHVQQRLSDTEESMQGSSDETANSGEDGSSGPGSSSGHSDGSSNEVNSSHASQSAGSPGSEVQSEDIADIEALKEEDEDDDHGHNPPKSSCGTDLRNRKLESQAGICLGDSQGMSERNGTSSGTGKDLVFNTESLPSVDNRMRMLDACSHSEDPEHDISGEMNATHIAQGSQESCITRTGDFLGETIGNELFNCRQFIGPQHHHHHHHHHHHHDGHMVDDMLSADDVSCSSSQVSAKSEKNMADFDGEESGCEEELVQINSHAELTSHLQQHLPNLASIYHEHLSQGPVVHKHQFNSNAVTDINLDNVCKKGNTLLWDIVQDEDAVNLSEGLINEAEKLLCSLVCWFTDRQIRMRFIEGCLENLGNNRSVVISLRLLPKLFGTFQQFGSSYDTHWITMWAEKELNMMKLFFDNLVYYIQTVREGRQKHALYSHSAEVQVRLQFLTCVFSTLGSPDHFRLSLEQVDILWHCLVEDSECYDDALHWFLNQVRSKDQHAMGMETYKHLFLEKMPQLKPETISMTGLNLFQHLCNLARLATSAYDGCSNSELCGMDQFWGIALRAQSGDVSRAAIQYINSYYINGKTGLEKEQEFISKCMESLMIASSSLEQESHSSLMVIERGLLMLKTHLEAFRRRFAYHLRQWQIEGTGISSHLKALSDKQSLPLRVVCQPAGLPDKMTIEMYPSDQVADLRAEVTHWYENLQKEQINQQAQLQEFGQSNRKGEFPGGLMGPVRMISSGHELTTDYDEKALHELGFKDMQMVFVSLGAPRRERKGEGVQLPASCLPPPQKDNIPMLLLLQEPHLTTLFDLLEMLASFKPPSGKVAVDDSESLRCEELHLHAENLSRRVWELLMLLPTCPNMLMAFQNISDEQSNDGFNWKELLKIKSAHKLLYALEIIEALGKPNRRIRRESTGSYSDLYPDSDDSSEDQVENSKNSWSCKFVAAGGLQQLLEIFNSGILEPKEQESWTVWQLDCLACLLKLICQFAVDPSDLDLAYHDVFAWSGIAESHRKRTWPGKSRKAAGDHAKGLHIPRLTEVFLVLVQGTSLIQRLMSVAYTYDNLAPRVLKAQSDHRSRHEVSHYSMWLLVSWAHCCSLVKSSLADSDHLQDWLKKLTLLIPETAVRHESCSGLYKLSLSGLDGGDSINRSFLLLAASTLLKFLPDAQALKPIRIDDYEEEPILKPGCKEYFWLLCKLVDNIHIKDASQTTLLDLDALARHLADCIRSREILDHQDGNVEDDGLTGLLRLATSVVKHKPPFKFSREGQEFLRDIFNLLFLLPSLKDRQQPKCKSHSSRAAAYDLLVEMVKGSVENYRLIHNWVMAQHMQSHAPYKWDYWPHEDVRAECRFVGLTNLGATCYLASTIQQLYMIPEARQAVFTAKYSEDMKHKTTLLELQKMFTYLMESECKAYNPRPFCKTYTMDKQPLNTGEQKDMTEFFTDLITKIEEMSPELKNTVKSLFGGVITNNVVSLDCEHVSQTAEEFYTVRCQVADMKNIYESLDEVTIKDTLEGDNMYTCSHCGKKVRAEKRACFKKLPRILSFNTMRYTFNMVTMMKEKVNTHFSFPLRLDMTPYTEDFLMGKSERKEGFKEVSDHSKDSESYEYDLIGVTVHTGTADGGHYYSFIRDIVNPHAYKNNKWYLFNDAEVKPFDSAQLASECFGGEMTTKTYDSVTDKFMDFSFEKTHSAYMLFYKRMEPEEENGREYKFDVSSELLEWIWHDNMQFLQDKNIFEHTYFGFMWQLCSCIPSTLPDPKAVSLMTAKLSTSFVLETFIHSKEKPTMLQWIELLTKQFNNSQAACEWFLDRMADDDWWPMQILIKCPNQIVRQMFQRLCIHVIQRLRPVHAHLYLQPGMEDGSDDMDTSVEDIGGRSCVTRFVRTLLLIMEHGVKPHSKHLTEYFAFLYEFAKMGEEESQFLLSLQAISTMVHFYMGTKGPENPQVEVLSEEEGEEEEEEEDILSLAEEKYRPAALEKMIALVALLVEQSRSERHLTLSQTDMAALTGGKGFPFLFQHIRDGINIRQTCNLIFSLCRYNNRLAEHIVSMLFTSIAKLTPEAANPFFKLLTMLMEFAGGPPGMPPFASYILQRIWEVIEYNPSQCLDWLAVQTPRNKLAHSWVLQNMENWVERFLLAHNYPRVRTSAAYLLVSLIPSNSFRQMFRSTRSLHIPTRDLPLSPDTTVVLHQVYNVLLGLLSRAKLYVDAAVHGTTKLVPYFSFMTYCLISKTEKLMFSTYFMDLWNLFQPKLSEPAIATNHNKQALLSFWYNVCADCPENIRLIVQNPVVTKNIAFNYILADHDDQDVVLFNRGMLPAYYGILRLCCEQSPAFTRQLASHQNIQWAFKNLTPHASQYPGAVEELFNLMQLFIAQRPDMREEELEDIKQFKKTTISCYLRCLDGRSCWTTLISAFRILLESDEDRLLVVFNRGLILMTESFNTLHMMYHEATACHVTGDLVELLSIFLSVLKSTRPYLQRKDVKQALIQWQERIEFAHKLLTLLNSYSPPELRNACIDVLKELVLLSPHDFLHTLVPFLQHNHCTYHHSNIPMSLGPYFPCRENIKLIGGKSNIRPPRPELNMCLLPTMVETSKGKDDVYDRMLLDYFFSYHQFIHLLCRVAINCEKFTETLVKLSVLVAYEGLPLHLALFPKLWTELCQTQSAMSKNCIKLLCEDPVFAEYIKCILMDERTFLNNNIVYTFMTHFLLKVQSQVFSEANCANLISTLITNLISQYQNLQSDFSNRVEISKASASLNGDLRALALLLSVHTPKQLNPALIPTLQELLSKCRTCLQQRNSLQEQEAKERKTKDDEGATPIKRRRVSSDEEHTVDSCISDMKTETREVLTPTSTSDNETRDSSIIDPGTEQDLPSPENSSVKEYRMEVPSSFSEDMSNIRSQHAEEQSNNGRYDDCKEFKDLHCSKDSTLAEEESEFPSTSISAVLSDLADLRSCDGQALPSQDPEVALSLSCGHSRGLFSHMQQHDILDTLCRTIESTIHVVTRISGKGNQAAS

Cl.O=C(CCl)N1CCC(n2nc3ccccc3n2)CC1
inactive: [1] -0.257 | [2] 0.0455 | [3] -0.223 | [4] -0.0437 | [5] -0.443
